In PubChem BioAssay AID1159580 (chemical genetic matrix, 2015):
Among all 5,500 compounds or so, about 2,000 (36%) were called active. Not shown: some 18% with an inconclusive outcome. Cut-off read from the data, not from the text of the source: active = normalized growth mostly below about 0.91 (no sharp cut-off); inconclusive = no clear call, values can overlap the other calls; inactive = mostly above about 0.92. The list shows a part of the results.

Experiment: chemical genetic growth profiling, strain panel (AID 1159580);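 note: tested at 20 µM; growth read once vehicle control cultures reached saturation at 30 °C; 1 = growth at the plate median or of vehicle wells; lower values mean less growth of the strain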
Conditions: S. cerevisiae deletion strains, growth OD

Measured: normalized growth

Nc1ccn([C@@H]2O[C@H](CO)[C@@H](O)C2O)c(=O)n1 (some centres not stated)
inactive: locus YAL013W, strain DEP1, stronger effect = lower value 0.982 | locus YAL040C, strain CLN3, stronger effect = lower value 1.03 | locus YDR363W, strain ESC2, stronger effect = lower value 0.981 | locus YER002W, strain NOP16, stronger effect = lower value 1 | locus YNL128W, strain TEP1, stronger effect = lower value 0.967 | locus YNL175C, strain NOP13, stronger effect = lower value 0.987 | locus YNL197C, strain WHI3, stronger effect = lower value 0.976 | locus YNL224C, strain SQS1, stronger effect = lower value 0.983 | locus YNL322C, strain KRE1, stronger effect = lower value 1 | locus YOR083W, strain WHI5 (second series), stronger effect = lower value 1.05 | locus YPL055C, strain LGE1, stronger effect = lower value 0.99 | locus YPL241C, strain CIN2, stronger effect = lower value 0.996
